# PubChem BioAssay AID488965 (Broad Institute, 2010)
# The whole screen tested about 340,000 compounds, of which about 210 (0.062%) were called active. For the sample, actives were picked, then their nearest neighbours and some compounds at random. Values without a mark were called inactive. Rule as the data show it: active = inhibition above about 30% (passing the limit was not always enough); inconclusive = no clear call, values can overlap the other calls.
# Test system: PvdQ acylase [Pseudomonas aeruginosa LESB58]
# Assay: P. aeruginosa PvdQ acylase inhibitors, primary screen, biochemical, fluorescence, plate reader and imaging, single point (AID 488965);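 also: 0% = vehicle neutral wells and 100% = reference inhibitor wells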
# Details: purified PvdQ acylase, at 10 µM, stronger effect = higher value
row,Structure (SMILES),inhibition
1,Cc1csc(NC(=O)Nc2ccccc2[N+](=O)[O-])n1,-8.58%
2,CC(C)(COC(=O)Nc1ccccc1)COC(=O)Nc1ccccc1,3.19%
3,Cc1cccc(N2CCN(C(=O)c3cccc(N4C(=O)C5C6C=CC(C6)C5C4=O)c3)CC2)c1C (stereo not given),-11.5%
4,NC(=O)c1ccc(NC(=O)COC(=O)c2c3c(nc4ccccc24)/C(=C\c2ccc4c(c2)OCO4)CCC3)cc1,12.2%
5,CC1CCCCC1NCC(=O)Nc1ccccc1C(=O)Nc1ccccc1 (stereo not given),-4.86%
6,COC(=O)Cc1csc(/N=C/c2c(O)n(-c3cccc(C(F)(F)F)c3)c(=O)c3ccccc23)n1,-13%
7,Cc1ccc(CN2CC(C(=O)N3CCN(S(=O)(=O)c4ccccc4)CC3)CC2=O)cc1 (stereo not given),-11.4%
8,O=C(Nc1ccc(Cl)cc1)c1cccc(OC(=S)N2CCOCC2)c1,-4.62%
9,Cc1cc(C)cc(OCC(=O)NNC(=O)c2cc3ccccc3oc2=O)c1,-2.78%
10,O=C(NCCOc1ccccc1F)Nc1ccc(Br)cc1,-15.7%
11,CC(C)(CSc1nncn1/N=C/c1ccco1)NS(=O)(=O)c1ccc(Cl)cc1,-10%
12,CCn1nnnc1SCC(=O)Nc1ccc(N(C)C)cc1,-8.46%
13,CN(Cc1ccccc1F)C(=O)C(Cc1ccccc1)NC(=O)c1ccccc1 (stereo not given),-5.25%
14,COC(=O)C[n+]1cccc2ccccc21,-19.7%
15,O=C(CSc1nnc(-c2cccnc2)n1CCc1ccccc1)NCc1ccccc1,-11.6%
16,CCOc1cc(/C=C2\SC(N3CCCC(C)C3)=NC2=O)ccc1O (stereo not given),-6.66%
17,O=C(NCC(=O)N(Cc1cccs1)C(C(=O)NC1CCCCC1)c1ccco1)c1cccs1 (stereo not given),-5.29%
18,O=C(N/N=C/c1cccc(OC(=O)c2ccc([N+](=O)[O-])cc2)c1)c1cccnc1,-8.47%
19,COc1ccc(N2CCN(C(=O)CN3C(=O)COc4ccccc43)CC2)cc1,-3.63%
20,CCCCCC1CC(COc2ccccc2)OC1=O (stereo not given),44.8% (active)
21,COc1ccc(-c2[nH]ncc2CN(C)Cc2cccnc2)c(F)c1,-16.1%
22,CCOc1ccc(OCC)c(NC(=O)CCS(=O)(=O)c2ccc(C)cc2)c1,-14.3%
23,CCOC(=O)N1CCC(=NNC(N)=O)CC1,5.61%

row,Structure (SMILES),inhibition
1,CC(Sc1nnc(Cc2ccc([N+](=O)[O-])cc2)o1)C(N)=O (stereo not given),5.89%
2,O=C(c1ccc(-c2ccccc2)cc1)C1CCCN(C(=O)c2cncs2)C1 (stereo not given),46.5% (active)
3,C/C(Cc1ccccc1)=N\NC(=O)CNC(=O)c1cccc(Br)c1,2.03%
4,Cc1cc(C)cc(NC(=O)C(c2ccccc2)N2CCN(CC(=O)N3CCCC3)CC2)c1 (stereo not given),-12.8%
5,Cc1ccc2nc(SCC(=O)N3CCN(c4ccccc4)CC3)nc(=O)n2c1,-4.06%
6,CCOc1cc(C(=O)N(Cc2ccccc2)c2ccc(C)cc2)ccc1OCC(=O)N1CCOCC1,-12.7%
7,CCOc1ccc(/C(O)=C2/C(=O)C(=O)N(Cc3cccnc3)C2c2ccc(N(C)C)cc2)c(C)c1 (stereo not given),-1.75%
8,CCOC(=O)N1CCN(Cc2nc3ccc([N+](=O)[O-])cc3c(=O)n2-c2cccc(OC)c2)CC1,-6.54%
9,COc1ccc(NS(=O)(=O)c2cc(NC(=O)CC(=O)c3ccc([N+](=O)[O-])cc3)ccc2C)cc1,-17.8%
10,COc1ccc(Cl)cc1C(=O)OCC(=O)NCc1cccs1,-17.2%
11,O=S(=O)(O)c1cc2onnc2c2ccccc12,-19.4%
12,CCNC(=O)N1CCCC(C(=O)c2ccc(-c3ccccc3)cc2)C1 (stereo not given),-11%
13,CN(C)c1ccc(/C=C/C(=O)c2ccc(O)cc2)cc1[N+](=O)[O-],-3.3%
14,O=C(CCCOc1ccccc1)NCc1ccco1,-2.34%
15,CC1(C)Oc2ccc(C(=O)N3CCOCC3)cc2N(CC(=O)Nc2ccccc2)C1=O,-16.2%
16,OCCn1c(-c2ccccc2)csc1=Nc1ccccc1,-14.6%
17,O=C(/C=C/c1ccc(Cl)c([N+](=O)[O-])c1)c1ccc(O)cc1,42% (active)
18,CN(C)c1nnnn1-c1ccc(Cl)cc1,-0.634%
19,Cc1c(C(=O)NCCN2CCOCC2)sc2nc(-c3ccc(F)cc3)cn12,-12.4%
20,CCOC(=O)C(NC(=O)CC(C)C)(Nc1sc2c(c1C(N)=O)CCCC2)C(F)(F)F (stereo not given),-4.91%
21,COc1ccc(CNS(=O)(=O)c2ccc(NC(=O)N3CCCCC3)cc2)cc1,1.88%
22,O=C(CN(c1ccccc1)S(=O)(=O)c1ccc(Cl)cc1)Nc1ccccc1C(=O)N1CCCC1,-7.63%
